Source: PubChem BioAssay (Tox21)
Inconclusive results are not listed. Where a call stands in place of a potency, no number is given. Activity calls are given as the source filed them. Calls come from the whole dose curve.

Assay: p53 small molecule agonists, cell-based qHTS assay with human liver microsomes (AID 1963577);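 note: p53 response element beta-lactamase reporter cells with liver microsomes plus NADPH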
Settings: HCT-116 p53RE-bla with human liver microsomes, ratio, 16 h; series mostly up to 66 µM
Outline: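 Cells carrying a p53-responsive bla reporter were rested 5 h (37 C, 5% CO2) before compound transfer. Human liver microsomes plus NADPH, 0.5 mg/mL final apiece, supplied metabolism during the 16 h 37 C exposure.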

Structure (SMILES)	Potency
Cc1ccc(C)c(S(=O)(=O)O)c1	inactive
CC1(C)CC(N=C=O)CC(C)(CN=C=O)C1 (stereo unspecified)	inactive
CC(=O)c1ccc(S(=O)(=O)NC(=O)NC2CCCCC2)cc1	inactive
O=C(OCc1ccccc1)c1ccc(O)cc1	inactive
Cc1ccc(S(=O)(=O)Oc2ccc(N=Nc3ccc(-c4ccc(N=Nc5c(O)ccc6cc(S(=O)(=O)O)cc(S(=O)(=O)O)c56)c(C)c4)cc3C)cc2)cc1	inactive
CCCN(CCC)S(=O)(=O)c1ccc(C(=O)O)cc1	inactive
CCCCC1(COC(=O)CCC(=O)O)C(=O)N(c2ccccc2)N(c2ccccc2)C1=O	inactive
NC(CO)(CO)CO	inactive
COC(=O)c1cccnc1	inactive
CCCCCCCCCCCCO	inactive
Cc1cnc(NC(=O)C2=C(O)c3ccccc3S(=O)(=O)N2C)s1	inactive
c1cnc2c(c1)ccc1cccnc12	inactive
c1ccncc1	inactive
O=C(OCc1ccccc1)c1ccccc1O	inactive
O=C(c1ccccc1)c1ccc(O)c(O)c1O	inactive
CC(C)(C#N)c1cc(Cn2cncn2)cc(C(C)(C)C#N)c1	inactive
CCCCCCCCCCCCc1ccccc1O	inactive
C[C@]12CC[C@@H]3c4ccc(O)cc4CC[C@H]3[C@@H]1CC[C@@H]2O	inactive
COCCOCCOC	inactive
CCCCCCCCCCCCCCCC[N+](C)(C)Cc1ccccc1	inactive
O=c1[nH]cc(F)c(=O)[nH]1	inactive
CCNc1cccc(C)c1	inactive

Structure (SMILES)	Potency
c1ccc2c(c1)ccc1cc3c(ccc4ccccc43)cc12	inactive
OCCOCCOCCOCCO	inactive
CCC(O)OC(O)CC (stereo unspecified)	inactive
O=Cc1ccccc1O	inactive
CN(C)c1ccc(C(=C2C=CC(=[N+](C)C)C=C2)c2ccccc2)cc1	inactive
Cc1cc(Cc2cc(C)cc(C(C)(C)C)c2O)c(O)c(C(C)(C)C)c1	inactive
CC1=C(/C=C/C(C)=C/C=C/C(C)=C/C(=O)O)C(C)(C)CCC1	inactive
CCCCCCCCCCN	inactive
Cc1noc(NS(=O)(=O)c2ccc(N)cc2)c1C	inactive
Nc1ccc(S(=O)(=O)Nc2cnc3ccccc3n2)cc1	inactive
Nc1cc(Cl)c(-c2cc(Cl)c(N)cc2Cl)cc1Cl	inactive
COc1cc([C@@H]2c3cc4c(cc3[C@H](O)[C@H]3COC(=O)[C@H]23)OCO4)cc(OC)c1OC	inactive
O=S(=O)(O)c1ccc2nc(-c3ccccc3)[nH]c2c1	inactive
CC(=O)OCCC(C)C	inactive
NS(=O)(=O)c1cc2c(cc1Cl)NCNS2(=O)=O	inactive
CCCCCCCCCCCCc1ccccc1	inactive
C#C[C@]1(O)CC[C@H]2[C@@H]3CCC4=Cc5oncc5C[C@]4(C)[C@H]3CC[C@@]21C	inactive
CCOc1ccc(NC(C)=O)cc1	inactive
COc1cc(NC(=O)CC(C)=O)c(OC)cc1Cl	inactive
O=C(O)C1=NN(c2ccc(S(=O)(=O)O)cc2)C(=O)C1	inactive
CC1COC(=O)O1 (stereo unspecified)	inactive
CCc1cccc2c3c([nH]c12)C(CC)(CC(=O)O)OCC3 (stereo unspecified)	inactive

Structure (SMILES)	Potency
COc1ccc(C(Cl)=C(c2ccc(OC)cc2)c2ccc(OC)cc2)cc1	inactive
[Na+]	inactive
O=S(=O)(O)c1ccc2cc(O)ccc2c1	inactive
CCCCCCc1ccc(O)cc1O	inactive
C=CCOC(=O)c1ccccc1C(=O)OCC=C	inactive
Nc1ncn([C@@H]2O[C@H](CO)[C@@H](O)[C@H]2O)c(=O)n1	inactive
Oc1ccc(Cc2ccccc2O)cc1	inactive
CCOC(=O)NNc1nncc2ccccc12	inactive
Cc1ccc(C(C)C)c(O)c1	inactive
COc1cc([C@H]2Oc3cc([C@H]4Oc5cc(O)cc(O)c5C(=O)[C@@H]4O)ccc3O[C@@H]2CO)ccc1O	inactive
CCCCCNCCCCC	inactive
CC(=O)Nc1ccc(C(=O)CCl)cc1	inactive
CCc1ccc(O)cc1	inactive
CC1=NN(c2ccccc2)C(=O)C1	inactive
CCCCCCCCCCCCCC[N+](C)(C)Cc1ccccc1	inactive
CC(C)(Oc1ccc(C2CC2(Cl)Cl)cc1)C(=O)O (stereo unspecified)	inactive
Nc1ccc2c(O)cc(S(=O)(=O)O)cc2c1	inactive
Oc1c(Cl)cc(Cl)c(Cl)c1Cl	inactive
Oc1c(Cl)cc(Cl)c(Cl)c1Cc1c(O)c(Cl)cc(Cl)c1Cl	inactive
Cc1cccc2n[nH]nc12	inactive
c1ccc(Oc2ccccc2)cc1	inactive
COc1ccc(C)cc1N	inactive
